# From the supplement of paper PMC8387472
# Experiments:
# Assay in all cases: fraction of 1-bp insertions among edited reads; higher = more 1-bp insertion outcomes
# Conditions in all cases: mESC; 2uM; 72 h treatment, harvest day 5
# [1] = compound: CCn1c(=O)c(-c2ccc(Cl)cc2Cl)cc2cnc(Nc3ccc(N4CCNCC4)c(F)c3)nc21
# [2] = compound: CNc1ccc([N+](=O)[O-])c(Nc2ccc3[nH]ncc3c2)n1
# [3] = compound: CO[C@H]1/C=C/O[C@@]2(C)Oc3c(C)c(O)c4c(O)c(c(/C=N/N5CCN(C6CCCC6)CC5)c(O)c4c3C2=O)NC(=O)/C(C)=C\C=C\[C@H](C)[C@H](O)[C@@H](C)[C@@H](O)[C@@H](C)[C@H](OC(C)=O)[C@@H]1C [Rifapentine]
# [4] = compound: COc1ccccc1-c1cc(Nc2cccc(CS(N)(=O)=O)c2)ncn1
# [5] = compound: C[C@@H]1CN(CC(=O)Nc2ccc3c(c2)Cc2cccc(-c4cc(=O)cc(N5CCOCC5)o4)c2S3)C[C@H](C)O1
# [6] = compound: Cc1cc(C)nc(SCC(=O)Nc2ncc(Cc3cccc4ccccc34)s2)n1
# [7] = compound: Cc1ccc(C(=O)NCCCCCC(=O)Nc2ccccc2N)cc1
# [8] = compound: Cc1cccc(CC(=O)N2CCc3c2ccc(-c2cn(C)c4ncnc(N)c24)c3F)n1
# [9] = compound: NC(=O)c1ccc2nc(-c3ccc(Oc4ccc(Cl)cc4)cc3)[nH]c2c1 [Chk 2 inhibitor II (BML-277)]
# [10] = compound: Nc1cc(F)ccc1NC(=O)c1ccc(CNC(=O)/C=C/c2cccnc2)cc1 [Tucidinostat (Chidamide)]
Target,fraction of 1-bp insertions among edited reads [1],fraction of 1-bp insertions among edited reads [2],fraction of 1-bp insertions among edited reads [3],fraction of 1-bp insertions among edited reads [4],fraction of 1-bp insertions among edited reads [5],fraction of 1-bp insertions among edited reads [6],fraction of 1-bp insertions among edited reads [7],fraction of 1-bp insertions among edited reads [8],fraction of 1-bp insertions among edited reads [9],fraction of 1-bp insertions among edited reads [10]
"22.0 (DMSO control at this site: 1-bp insertion 0.573, MH deletion 0.229, edited 0.045) CTGATGGTTGAAGGATTTAGCCGGGGTCCTAGACGCCGGGGTCCTAGACGAAAGGGCCACG",0.614,0.667,0.644,0.619,0.778,0.573,0.653,0.725,0.508,0.53
"20.0 (DMSO control at this site: 1-bp insertion 0.349, MH deletion 0.138, edited 0.084) TACAGGTGTAGACTGGTTACGTGGCTGCGGAATTGACTGGTTACGTGGCTGCGGAATTTTG",0.317,0.438,0.293,0.345,0.47,0.3,0.315,0.355,0.233,0.348
"31.0 (DMSO control at this site: 1-bp insertion 0.315, MH deletion 0.329, edited 0.026) ACCTCCACAGGCTGGGTGGCCCGGAGGCTGGGCGGCCCGGAGGCTGGGCTGGGCGAGTATC",0.115,0.185,0.232,0.192,–,0.196,0.214,–,–,0.0994
15.0 GCGCCTCCAATGACCCAGTGGGATCCTACTCCATAATGGGATCCTGGGGATTCCTCGCTCC,–,–,0.167,–,–,0.185,0.19,–,–,0.158
"18.0 (DMSO control at this site: 1-bp insertion 0.114, MH deletion 0.789, edited 0.094) GCGCAAGTGCATAAGTTTTTCTTAAGGCGTGCCTTTAAGGCGTGCCTTTGTCGGTCCTGGA",0.0919,0.103,0.103,0.109,0.18,0.105,0.113,0.128,0.0891,0.0964
"33.0 (DMSO control at this site: 1-bp insertion 0.008, MH deletion 0.771, edited 0.112) CATTAAGAGCAGCTGCCGGCCCCCAAGTGGACAGAGCTGGCCCTGCTGATTCAACAGTGCA",0.0229,0.0311,0.0305,0.0177,0.036,0.0245,0.0214,0.0211,0.0295,0.0189
"25.0 (DMSO control at this site: 1-bp insertion 0.017, MH deletion 0.774, edited 0.143) GGGCCTGAATGGTGTGGACATCTACTCGCTGGTGAGCTGGTGACTGAAAACATTCAGTGGC",0.0225,0.0261,0.0237,0.0265,0.0481,0.0281,0.0223,0.0292,0.0214,0.0363
"3.0 (DMSO control at this site: 1-bp insertion 0.109, MH deletion 0.149, edited 0.09) TGCTAGCGCCCCCACAAAGCGGACCAGCCAGCACTATAGGGAATAAGGCCAACTTGCACCC",0.126,0.124,0.133,0.13,0.244,0.144,0.112,0.15,0.121,0.123
"1.0 (DMSO control at this site: 1-bp insertion 0.521, MH deletion 0.323, edited 0.141) GTGTCACAGTGCACGAGTGACGGGATAATGTGCTGACAGGTAATTGATAGGCTTCCAACTT",0.545,0.665,0.573,0.628,0.8,0.594,0.577,0.588,0.594,0.605
"26.0 (DMSO control at this site: 1-bp insertion 0.518, MH deletion 0.262, edited 0.026) AGGGCGCGCCCCACGCACTCTGCGGCAAGTCCCTCTGCGGCAAGTCCTCGGCCCGGAAGAC",0.484,0.558,0.515,0.49,0.691,0.495,0.494,0.525,0.452,0.5
"41.0 (DMSO control at this site: 1-bp insertion 0.022, MH deletion 0.754, edited 0.115) AAAGAGACAGCAGGTATGAATCCATCTTCCTGACCCTTGGGACCAGCCGGGGCAGTGAAGC",0.0239,0.0181,0.018,0.0187,0.0495,0.0288,0.0318,0.0382,0.0265,0.0195
8.0 GCATGCGTGTTTTGGGACAATGTAGTATACATTTGGGAGGCTCTCAGCTTTTCCCAATAAA,–,–,–,–,–,0.418,–,–,–,0.257
23.0 AGAACAAAGCGCTCATATAACGATATGGGGGGTTATGGGGGGTTGAATTGCTTCAGCACGA,–,0.00131,–,–,–,–,–,–,–,–
"29.0 (DMSO control at this site: 1-bp insertion 0.084, MH deletion 0.745, edited 0.133) TTGATGAACTTCCTCTTCTTCTCATGTCTCCGGTCTCCGGTAGGCCACGTGCATGGCCACT",0.0597,0.0921,0.0712,0.106,0.339,0.0918,0.0975,0.111,0.0639,0.122
"0.0 (DMSO control at this site: 1-bp insertion 0.463, MH deletion 0.339, edited 0.14) AGGATTACCGAGACCTACGCGAACCGAAATCGCTGTCCGGTGCGCAAGCAGGGCTGGCGTC",0.394,0.535,0.468,0.559,0.793,0.523,0.498,0.526,0.495,0.534
46.0 TTAAGAGCAATGTTCACGCAACTTGAAATTATATCTGTGGTCTTCAAATTGTCTTTTGTCA,–,0.243,0.165,–,–,–,0.222,–,–,0.178
21.0 CGATTGAGAGTCAAACGGGCCAGAAAACTCCGGGAACGGGCCAGAAAACTCCGGGGCATGG,–,0.026,0.0143,0.0287,0.0355,0.0108,0.0393,–,0.0251,0.0194
"7.0 (DMSO control at this site: 1-bp insertion 0.128, MH deletion 0.374, edited 0.098) TACTCAACCGAGACCTACGCGAACCGAAATCGTATGCCGGTGCGCAAGCAGGGCTGGCGTC",0.111,0.166,0.135,0.154,0.226,0.137,0.144,0.141,0.131,0.174
"47.0 (DMSO control at this site: 1-bp insertion 0.095, MH deletion 0.585, edited 0.118) GAGTGGTCCCGAGCCAGGAACTGTGTGTGTTGCAGGGGGGCAGTAACTCCCCAACTCCCTC",0.0775,0.106,0.102,0.0993,0.269,0.0938,0.12,0.0914,0.0791,0.14
"19.0 (DMSO control at this site: 1-bp insertion 0.121, MH deletion 0.101, edited 0.057) TCTGCAGGGGTCGGAACCCGGGGGCTAGGGCTATCCCGGGGGCTAGGGCTATTAGCGAACC",0.131,0.0931,0.103,0.0834,0.27,0.0666,0.123,0.087,0.0625,0.116
"30.0 (DMSO control at this site: 1-bp insertion 0.074, MH deletion 0.67, edited 0.142) GAGCTGGCATGAGTATTTGTGCCACATGGCTCCCACATGGCTCCACATGCAAGTTTGAAAC",0.0975,0.0866,0.0945,0.115,0.178,0.0785,0.0713,0.111,0.0722,0.1
